Compound activity as filed in PubChem.
SMN2 splice up: SMN2 splice variant enhancement; HEK293 SMN2-luciferase splicing reporter, luminescence, 30-36 h; Potency, µM (top dose mostly 46.1 µM), for inactives: at the top dose activity change, positive = activation, most hits filed as activators; hit rate 2.8% among 210,000; AID 1458; further: % of control where 0% means no effect; nearly all actives have a fitted effect of over 55% in size
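HEK293 cells carry an SMN2 minigene-luciferase reporter in which exon 7 inclusion puts luciferase in frame. Cells were seeded at 2000 cells/well, attached for 10-12 hours, then exposed to compounds for 30-36 hours at 37C before ONE-Glo luminescence.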
FLuc modulator: firefly luciferase modulation, counter-screen for miR-21 project; Potency, µM (highest dose often 57.5 µM), for the others: at the top dose activity change, negative = inhibition, most hits filed as inhibitors; hit rate 6.9% among 360,000; AID 588342; purified FLuc, Km substrates, luminescence inhibition; P08659;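 further: plate controls were vehicle for no effect and reference inhibitor for full effect; nearly all actives have a fitted effect of over 55% in size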
Target sequence (P08659 whole entry, looked up): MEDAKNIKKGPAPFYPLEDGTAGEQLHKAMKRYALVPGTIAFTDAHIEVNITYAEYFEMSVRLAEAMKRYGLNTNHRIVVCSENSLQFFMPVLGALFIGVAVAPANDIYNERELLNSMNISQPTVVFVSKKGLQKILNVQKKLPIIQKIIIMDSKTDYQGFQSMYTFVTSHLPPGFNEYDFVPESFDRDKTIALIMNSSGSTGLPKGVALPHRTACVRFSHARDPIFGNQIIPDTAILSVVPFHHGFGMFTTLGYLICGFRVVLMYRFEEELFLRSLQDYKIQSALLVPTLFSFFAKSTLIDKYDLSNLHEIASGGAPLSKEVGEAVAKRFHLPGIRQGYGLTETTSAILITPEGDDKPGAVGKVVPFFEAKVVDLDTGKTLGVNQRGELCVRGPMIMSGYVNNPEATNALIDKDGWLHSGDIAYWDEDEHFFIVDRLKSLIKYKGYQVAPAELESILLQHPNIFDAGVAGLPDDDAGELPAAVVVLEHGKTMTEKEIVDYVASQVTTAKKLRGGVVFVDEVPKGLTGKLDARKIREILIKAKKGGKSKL
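Purified P. pyralis luciferase (10nM final) with 10uM D-luciferin and 10uM ATP (Km levels) in 50mM Tris acetate pH 7.5, 10mM Mg acetate, 0.01% Tween-20, 0.05% BSA; qHTS 6-point titration, ~60 µM downward; luminescence read.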
ELG1 repair inh: blocks ELG1-dependent DNA repair in HEK293T cells. HEK293T ELG1-luciferase reporter, luminescence, 16 h; DNA damage induced by 5-fluorouridine. Potency, µM (titrated, usually from 46.1 µM), for the others: at the top dose activity change, negative = inhibition, most hits filed as inhibitors. hit rate 2.3% among 330,000. AID 504467; further: on the % scale 0 is the no-effect control and ±100 the full control effect; nearly all actives have a fitted effect of over 55% in size
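Luminescence from the luciferase reporter, measured 30 min after ONE-Glo reagent at room temperature, was the read-out. Beforehand, 2,000 cells per well were exposed for 16 hr at 37 °C to 5-fluorouridine together with compound or vehicle.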
NPC1 prom act: NPC1 promoter activation | AID 485313 | Huh7 NPC1 promoter luciferase reporter, 24 h | Potency, µM (highest dose often 9.22 µM), for inactives: top-dose activation, most hits filed as activators | hit rate 2.4% among 320,000; further: % of control where 0% means no effect; nearly all actives have a fitted effect of over 60% in size
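In 1536-well qHTS, Huh7 cells harboring an NPC1 promoter–luciferase construct received compound for 24 h; activation was quantified by luminescence following luciferase reagent addition.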
ELG1 genotox: genotoxicity induction in ELG1-luciferase HEK293T cells. Potency, µM (doses to about 46 µM), inactives show at the top dose activity change, positive = activation, usual class: activators. HEK293T ELG1-luciferase reporter, luminescence, 16 h. AID 504466. hit rate 1.3% among 330,000; further: % of control where 0% means no effect; nearly all actives have a fitted effect of over 60% in size
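DMSO vehicle served as control against compound-treated ELG1-luciferase HEK293T cells; exposure lasted 16 hr at 37 °C and 5% CO2, followed by ONE-Glo luminescence detection after 30 min.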
Rab9 promoter act: Rab9 promoter activation; Huh7 Rab9 promoter-luciferase reporter, luminescence, 24 h; Potency, µM (series often up to 9.22 µM), inactives show top-dose activation, negative = inhibition, most hits filed as activators; hit rate 2.8% among 320,000; AID 485297; further: % of control where 0% means no effect; nearly all actives have a fitted effect of over 60% in size
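Quantitative HTS format; Huh7 Rab9-luciferase reporter cells (1500/well) receive compound 2 h post-plating, incubate 24 h at 37 °C, then get luciferase reagent for 10 min before luminescence reading.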
* hit, by the source's call; ? = inconclusive; . = no result given. The list is not random: actives were taken first. Their share in the collection is about 9.2%. The call rests on the fitted dose curve; in most records, active means well fitted curve in the direction sought with a large enough effect; inconclusive means small, poorly fitted or top-dose-only effect, or another doubt; inactive means no such curve, though single readings can be large; an effect the other way counts as inactive or inconclusive. Potency means the concentration at half of the fitted maximal effect.

SMILES	SMN2 splice up	FLuc modulator	ELG1 repair inh	NPC1 prom act	ELG1 genotox	Rab9 promoter act
CCOC(=O)C1CCN(C2=NC(=O)/C(=C/c3ccc(OC)c(OC)c3)S2)CC1	.	?	-5%	-2%	1%	-6%
CCOC(=O)c1nn(-c2ccc3c(c2)OCCO3)cc1O	?	3µM*	?	2.8µM*	8.2µM*	2.8µM*
CC(C)NC(=O)CCc1nc2cccnc2n1-c1ccccc1	.	-1%	2%	-5%	1%	-7%
O=C(Nc1ccc2c3c(cccc13)CC2)c1ccco1	.	17µM*	?	20%	?	17%
CC(=O)Oc1ccc(-c2csc(Nc3ccc(Cl)cn3)n2)cc1	.	-19%	?	?	?	?
COc1ccc(Cl)cc1NC(=O)c1nc(S(C)(=O)=O)ncc1N(Cc1ccc(C)cc1)Cc1ccco1	.	0%	.	.	.	.
O=C(CSc1nnc(-c2ccccc2O)o1)N1CCOCC1	.	?	?	?	?	3.2µM*
Cc1cccnc1Nc1nc(-c2ccc(F)cc2)cs1	.	2.7µM*	?	1.4µM*	13µM*	2.8µM*
Nc1nc(-c2ccccc2)cn1/N=C/c1ccccc1	.	15µM*	?	-9%	?	0%
CCOC(=O)CCS(=O)(=O)c1nc(-c2ccccc2)cc(C(F)(F)F)n1	?	-2%	?	-14%	-13%	-23%
O=C(N/N=C/c1cc2c(cc1Cl)OCO2)c1ccc2c(c1)OCCO2	.	7.6µM*	?	4%	9%	19%
CCOC(=O)COc1ccc(-c2nnn(CC(=O)Nc3ccccc3)n2)cc1	18%	-1%	.	.	.	.
CCN(CC)c1ccc(/C=N/NC(=O)CNC(=O)c2ccc3c(c2)OCCO3)cc1	.	17µM*	1%	3%	-3%	6%
COc1cc(C(=O)N/N=C(\c2ccccc2)c2ccccn2)cc(OC)c1OC	-83%	1%	?	-25%	?	-48%
Cc1ccc(S(=O)(=O)NCCC(=O)Nc2cc(S(=O)(=O)N(C)C)ccc2C)cc1C	.	1%	?	-4%	-13%	2%
O=C(Nc1nc2ccccc2s1)c1cc(-c2ccccc2)nn1-c1ccccc1	84%	?	?	17%	-4%	16%
COc1ccc(S(=O)(=O)N2CCc3ccccc32)cc1[N+](=O)[O-]	.	1%	6.5µM*	-1%	-7%	-10%
O=C(NCCCNC(=O)c1ccco1)c1ccc(Cl)cc1	.	-13%	?	1%	?	-3%
CCN(CC)c1ccc2nc3c4ccccc4c(=O)cc-3oc2c1	.	0.48µM*	?	0.56µM*	0.82µM*	1.1µM*
COC(=O)c1cnn(-c2ccc(F)cc2F)c1/C=N/NC(N)=S	.	1%	13µM*	2%	-7%	-5%
CCc1ccc(CNC(=O)c2cc3c(C)nc4ccccc4c3o2)cc1	-96%	2%	15µM*	-5%	?	-19%
COCCn1ccc2c(OCC(=O)NCc3ccc(F)cc3)cccc2c1=O	.	6%	.	.	.	.
CCN(CC)c1ccc(NC(=O)c2ccccc2F)cc1	11µM*	6µM*	?	?	?	0.56µM*
CCCn1c(C)cc(C(=O)COc2ncnc3sccc23)c1C	11µM*	8.5µM*	?	2.8µM*	?	2.2µM*
CC(=O)Nc1ccc(S(=O)(=O)N(C)CC(=O)OCC(=O)Nc2cc(C)on2)cc1	.	1%	-1%	-1%	-1%	-4%
Cc1ccc(S(=O)(=O)NCc2ccccn2)c(C)c1C	.	4%	?	-1%	-2%	0%
CCCCC(=O)Nc1ccc2c(c1)oc1ccccc12	14µM*	8.5µM*	?	?	?	3.5µM*
C=CC[C@](C)(O)c1ccccc1	-1%	.	.	.	.	.
COC(=O)c1ccccc1NC(=O)c1cc2ccccc2o1	.	13µM*	?	?	-1%	?
